Screens (PubChem BioAssay)
Compounds with a hit are over-represented: about 4.1% of the library has one in this group of screens.
hgDAF12 agonist – hgDAF-12 agonism, primary luciferase screen; HEK293 GAL4-hgDAF12 UAS-luciferase reporter, agonist luminescence; normalized to butyrate control; activation, % at 6.8 µM; 1.8% of 370,000 active;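 active means activation above a cutoff set at the mean of all screened compounds plus 3 SD, cut at about 10% in these data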
DAX1 inh-1 – inhibits human nuclear receptor DAX1 | P51843 | HEK293 Gal4-DAX1 luciferase reporter, luminescence | inhibition, % at 6.75 µM | 0.99% of 340,000 active | AID 504766;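 active means inhibition above the mean over all tested compounds plus 3 SD, cut at about 4.2% in these data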;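 further: inhibition shows as a rise in luminescence from relieved DAX1 repression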
Target sequence (P51843 207-470 limits assumed): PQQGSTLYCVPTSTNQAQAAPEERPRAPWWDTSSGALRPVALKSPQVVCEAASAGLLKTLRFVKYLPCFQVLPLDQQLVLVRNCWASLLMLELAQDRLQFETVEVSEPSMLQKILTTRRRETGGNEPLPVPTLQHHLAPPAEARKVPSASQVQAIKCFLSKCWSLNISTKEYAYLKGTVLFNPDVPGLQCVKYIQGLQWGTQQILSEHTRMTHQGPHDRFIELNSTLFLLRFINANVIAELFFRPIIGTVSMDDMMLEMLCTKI
ssDAF12 agonist – activates DAF-12 receptor from parasite S. stercoralis. HEK293 ssDAF-12/GRIP1 lit1-tk-luc reporter, luminescence; % of 3 µM dafachronic acid response. activation, % at 6.8 µM. 1% of 370,000 active;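 active means activation above the mean over all tested compounds plus 3 SD, cut at about 0.9% in these data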
hcDAF-12 act – activates DAF-12 receptor from parasite H. contortus; 1.4% of 370,000 active; AID 652067; activation, % at 6.8 µM; HEK293 hcDAF-12 lit1-tk-luc reporter, luminescence; 0% DMSO, 100% Δ7-dafachronic acid;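 active means activation above the mean of all tested compounds plus 3 SD, cut at about 5.5% in these data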
DAX1 inh-2 – DAX1 (NR0B1) inhibition, primary screen. inhibition, % at 6.8 µM. HEK293T StAR-luciferase reporter, SF-1/DAX-1 repression relief. 1.1% of 370,000 active;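 active means inhibition above the mean over all tested compounds plus 3 SD, cut at about 3.6% in these data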;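 further: higher inhibition means more luminescence from relief of DAX-1 repression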
A number is an active result; i = inactive; nt = no result given.

SMILES	hgDAF12 agonist	DAX1 inh-1	ssDAF12 agonist	hcDAF-12 act	DAX1 inh-2
CCn1cc(CCC(=O)Nc2ccc(Oc3cccnc3)cc2)c2ccccc21	i	nt	i	i	i
CCCN1CC(=O)N2[C@H](C[C@@]3(n4ccc5ccccc54)c4ccccc4N(S(=O)(=O)c4ccccc4)[C@@H]23)C1=O	i	nt	i	i	i
COc1cccc(/C=C(/C#N)c2nc3ccccc3[nH]2)c1OC(C)C(=O)O (stereo not given)	i	7.0	1.0	i	i
O=C(Nc1ccccn1)c1ccc2c(c1)OCCO2	13	i	i	i	4.2
COc1cccc(NC(=O)C2CCCN2C(=O)NCc2ccccc2)c1 (stereo not given)	i	nt	i	i	i
COc1ccc(CCn2cnc3nc4ccc(Cl)cc4cc3c2=O)cc1OC	i	nt	i	i	i
COC(=O)COc1cccc(NC(=O)c2ccc(C)cc2)c1	i	i	i	i	i
COC1=C[C@H](C(=O)NCc2ccc(Br)cc2)[C@H](C)[C@@H](c2ccccc2)CC1=O	i	nt	i	i	i
Cc1ccc(NC(=O)c2ccc([N+](=O)[O-])cc2Cl)nc1	11	i	i	i	i
CCn1c(COc2ccc(C)cc2)nnc1SCC(=O)Nc1ccc(C(=O)OC)cc1	i	nt	i	i	i
Cc1cc(NCc2ccccn2)n2ncc(-c3ccccc3)c2n1	12	4.7	1.3	i	i
O=C(O)c1ccc(N/N=C/c2c[nH]c3ccccc23)cc1	i	i	i	5.8	i
Cc1c(/C=C/C(=O)c2ccc(C(C)C)cc2)cnn1C	i	i	i	i	i
Cc1ccc(-c2nc3cccnc3s2)cc1NS(=O)(=O)c1cccs1	i	i	i	6.1	i
COC(=O)c1cc2c(c3c4cc(C)ccc4n(S(=O)(=O)c4ccc(OC)cc4)c13)C(=O)N(C)C2	i	nt	i	i	i
CCOC(=O)C(Cc1ccccc1)NC(=O)CCc1c(C)nc2ncnn2c1C (stereo not given)	i	i	i	5.7	i
C/C(=C\c1ccccc1)C(=O)Nc1ccc(Cl)cn1	12	i	i	5.6	i
c1ccc2sc(N3CCOCC3)nc2c1	i	i	i	i	i
Cc1c(C(C)c2ccccc2O)c2ccccc2n1C (stereo not given)	i	nt	i	i	i
c1ccc2c(Nc3nnc(-c4ccncc4)s3)cccc2c1	10.5	i	i	i	i
COc1ccc(NC(=O)/C(C#N)=C\c2ccc(N3CCOCC3)o2)cc1	13	i	i	i	i
Cc1nc2ccc(NC(=O)c3sccc3C)cc2s1	12.1	i	i	i	i
O=C1CC(c2ccc3c(c2)OCCO3)Oc2ccc([N+](=O)[O-])cc21 (stereo not given)	i	4.7	i	i	i
Cc1ccc(S(=O)(=O)Nc2ccccn2)c(C)c1	i	i	i	i	i
O=C1C2C3C=CC(C4CC34)C2C(=O)N1/N=C/c1ccc([N+](=O)[O-])s1 (stereo not given)	i	i	i	i	i
SMILES	hgDAF12 agonist	DAX1 inh-1	ssDAF12 agonist	hcDAF-12 act	DAX1 inh-2
Cc1cc2nc(-c3ccccc3)c(Cc3ccsc3)n2c(C)c1Br	i	nt	2.0	i	i
CCc1ccc(N(CC(=O)N2CCOCC2)S(C)(=O)=O)cc1	i	6.7	i	i	i
COc1ccc2c(c1)CCCN2C(=O)C1CCCN(S(=O)(=O)c2cccc3ccccc23)C1 (stereo not given)	i	nt	i	i	i
COc1cccc(C(=O)n2ccc3ccc(-c4ccc5ccn(C(=O)c6cccc(OC)c6)c5c4)cc32)c1	i	nt	i	i	i
O=C(Nc1cc(C(F)(F)F)ccc1N1CCOCC1)c1cn2ccccc2n1	i	6.6	i	i	i
O=C(Nc1cccc([N+](=O)[O-])c1)C(=O)N1CCCCC1	13	i	i	i	i
COCCNC(=O)c1ccc2c3n(nc2c1)-c1ccc(Cl)cc1CO3	i	i	i	i	i
CCOc1cccc(C(=O)Nc2ccc3[nH]ncc3c2)c1	13	i	i	i	i
O=C(N=C1N(Cc2ccccc2)[C@@H](Cc2ccccc2)[C@]2(C=C3CCCCC3n3c(=O)n(-c4ccccc4)c(=O)n32)N1C(=O)OCc1ccccc1)c1ccccc1 (stereo not given in full)	i	nt	i	i	i
N#C/C(=C/c1ccc(Br)s1)C(=O)NCCc1c[nH]c2ccccc12	i	i	i	6.0	i
CN(C)c1ccc(NC(=O)c2ccc([N+](=O)[O-])cc2Cl)cc1	12	i	i	i	i
Cc1c(NC(=O)C2CCCN(S(=O)(=O)c3ccc(C(C)(C)C)cc3)C2)c(=O)n(-c2ccccc2)n1C (stereo not given)	i	nt	i	i	i
CN1Cc2c(N3CCOCC3)nc3sc(C#N)c(N)c3c2CC1(C)C	i	5.4	i	i	i
CC(=O)N1C[C@H]2CON(C)[C@H]2C[C@H]1c1ccccc1Br	i	i	1.1	i	i
Cc1ccc(S(=O)(=O)N[C@@H](CC(C)C)C(=O)N2CCC(C(=O)N[C@@H](Cc3ccccc3)C(=O)O)CC2)cc1	i	6.9	i	i	i
CO[C@H]([C@H](C)/C=C/N(C)C=O)[C@@H](C)C(O)CC[C@H](C)[C@H](O)[C@H](C)[C@H]1OC(=O)/C=C/C(C)=C/C[C@H](O)C[C@@H]2C=CC[C@@H](C[C@H](OC)[C@@]3(CO3)[C@@H](OC)C[C@@H](OC)[C@@H]1C)O2 (stereo not given in full)	i	nt	i	i	nt
CN1C(=O)c2cc(NC(=O)Nc3ccccc3F)ccc2OC[C@H]2O[C@@H](CC(=O)NCc3ccc(-c4ccccc4)cc3)CC[C@@H]21	i	nt	i	i	i
CCCCn1c(O)c(/C=C2\C=Nc3ccccc32)c(=O)[nH]c1=O	i	i	i	6.0	i
COc1ccc(NC(=O)c2ccc3c(c2)NC(=O)CS3)cc1	i	i	i	i	4.4
Cc1ccc(OCc2nnc(SCC(=O)Nc3cccc4ccccc34)n2Cc2ccco2)cc1	i	nt	i	i	i
Cc1ccc(-c2cc(-c3nnc(SCC(=O)NC4CCCCC4)n3N)[nH]n2)cc1	i	nt	i	i	i
O=C(Nc1nc(-c2ccccn2)cs1)c1ccc2c(c1)OCCO2	11	i	i	i	3.8
CC(COc1ccc(S(C)(=O)=O)cc1)CN1CCC(C(O)(c2ccccc2)c2ccccc2)CC1 (stereo not given)	i	nt	i	i	i
O=C(COc1ccc(Br)cc1Br)NC(=O)NC1CCCC1	i	i	i	i	4.0
CC1(C)Nc2ccccc2C(=O)N1NC(=O)c1ccccc1	i	i	i	5.7	i
COC(=O)[C@]12C[C@H](CC(=O)NCc3cccc4ccccc34)C(=O)N(Cc3cccc4ccccc34)C1=C[C@H](C1CCCC1)O[C@@H]2C	i	nt	i	i	i
O=C1NC[C@H](CCCCN2C[C@H](Cc3ccccc3)N(Cc3ccccc3)C(=O)C2=O)N(CCc2ccccc2)C1=O	i	nt	i	i	3.8
C[C@H]1[C@@H](OC(=O)NC2CCC2)CC[C@@]23CCCN2C(=O)CCC[C@@H]13	i	nt	i	i	nt
